# The list is not random: actives were taken first. Their share in the collection is about 2.9%.
# Wnt act: Wnt/beta-catenin pathway activators, primary screen, cell-based, plate reader, single point | 1.2% of 300,000 active | Wnt/beta-catenin reporter cell assay, activator | activation, % at 9.35 µM; in the data active = activation above about 30%, passing the limit was not always enough
# PfHsp90 yeast 2: growth inhibition of PfHsp90-expressing yeast, primary screen, antimalarial PfHsp90 inhibitor project, S. cerevisiae, BacTiter-Glo luminescence, single point, set 2; AID 504621, 2011; BacTiter-Glo ATP, 48 h; yeast lacking PDR1 and PDR3 efflux regulators; inhibition, % at 9.4 µM; 0.32% of 310,000 active;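 active = every replicate shows inhibition above about 80%, whatever the replicate mean, limit read from the data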
# MITF TRPM1 HTS: activators of MITF-driven TRPM1 promoter reporter, primary screen, cell-based, SK-MEL-5, luciferase, single point. SK-MEL-5 TRPM1-promoter luciferase, 24 h; % of positive control, neutral wells = 0. activation, % at 12.5 µM. 0.75% of 300,000 active. AID 588334, 2011;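 active = mean activation of at least 80% with every replicate also reaching 80%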
# Glyco luc inh: increase of ERlucT glycosylation luciferase signal, primary screen, N-linked glycosylation inhibitor project, D54 ERlucT cells, luminescence, set 2; D54 ERlucT glycosylation luciferase reporter, 24 h; percent of 100 nM tunicamycin response; reporter increase, % at 12.5 µM; 0.23% of 360,000 active;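 active = mean luciferase reporter signal, scaled so untreated is 0 and the glycosylation-blocking control 100, at or above a set limit in every replicate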;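 also: luciferase carries N-glycosylation sites so blocking glycosylation raises the light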
# NSD2 HMT inh: NSD2 histone methyltransferase inhibitors, primary screen, biochemical, AlphaScreen, single concentration, set 2; Histone-lysine N-methyltransferase NSD2 (Homo sapiens), O96028; NSD2 peptide methylation, 120 min; inhibition, % at 12.5 µM; 0.54% of 310,000 active; in the data active = inhibition above about 50%
# Target sequence (O96028 whole entry, looked up): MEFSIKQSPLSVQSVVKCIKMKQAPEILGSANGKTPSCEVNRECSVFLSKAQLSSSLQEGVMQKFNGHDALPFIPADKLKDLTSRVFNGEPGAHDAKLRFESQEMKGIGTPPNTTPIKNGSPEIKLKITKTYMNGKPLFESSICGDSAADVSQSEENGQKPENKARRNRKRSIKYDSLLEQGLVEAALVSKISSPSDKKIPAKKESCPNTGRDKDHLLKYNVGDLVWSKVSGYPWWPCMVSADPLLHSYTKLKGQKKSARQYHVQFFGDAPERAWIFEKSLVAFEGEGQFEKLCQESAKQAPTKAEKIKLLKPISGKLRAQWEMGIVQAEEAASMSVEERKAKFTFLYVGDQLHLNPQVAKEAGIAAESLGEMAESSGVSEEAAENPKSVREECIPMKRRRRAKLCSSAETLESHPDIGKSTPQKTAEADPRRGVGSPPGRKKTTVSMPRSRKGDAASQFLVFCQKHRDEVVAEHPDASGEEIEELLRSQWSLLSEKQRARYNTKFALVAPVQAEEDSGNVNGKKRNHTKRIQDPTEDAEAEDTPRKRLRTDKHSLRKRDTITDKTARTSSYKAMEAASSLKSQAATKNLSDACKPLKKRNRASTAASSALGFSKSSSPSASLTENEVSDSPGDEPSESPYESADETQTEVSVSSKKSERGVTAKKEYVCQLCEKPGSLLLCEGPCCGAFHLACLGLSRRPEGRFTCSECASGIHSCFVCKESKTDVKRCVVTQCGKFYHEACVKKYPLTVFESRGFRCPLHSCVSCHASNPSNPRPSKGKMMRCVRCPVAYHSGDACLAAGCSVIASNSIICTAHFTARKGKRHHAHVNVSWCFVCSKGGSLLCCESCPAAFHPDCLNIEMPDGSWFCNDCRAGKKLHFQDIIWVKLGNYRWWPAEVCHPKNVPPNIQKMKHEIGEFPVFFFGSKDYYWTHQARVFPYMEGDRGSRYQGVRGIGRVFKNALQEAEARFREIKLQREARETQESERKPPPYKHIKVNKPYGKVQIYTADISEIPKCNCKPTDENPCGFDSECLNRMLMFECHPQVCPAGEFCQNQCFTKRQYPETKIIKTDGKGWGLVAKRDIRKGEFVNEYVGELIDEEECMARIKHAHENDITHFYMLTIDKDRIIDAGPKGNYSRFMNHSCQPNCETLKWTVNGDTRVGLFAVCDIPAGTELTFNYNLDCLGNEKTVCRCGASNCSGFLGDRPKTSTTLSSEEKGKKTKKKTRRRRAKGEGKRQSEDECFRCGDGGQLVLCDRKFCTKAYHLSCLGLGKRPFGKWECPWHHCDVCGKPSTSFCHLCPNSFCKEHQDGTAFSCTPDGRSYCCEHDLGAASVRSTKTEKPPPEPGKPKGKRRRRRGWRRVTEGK
# TRPM1 prom inh: inhibitors of MITF-dependent TRPM1 promoter reporter, primary screen, cell-based, SK-MEL-5, single point, luciferase | SK-MEL-5 TRPM1 promoter luciferase, 24 h | inhibition, % at 12.5 µM | 0.83% of 330,000 active | AID 488899, 2010;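 active = mean inhibition across replicates of 60% or more, whatever share of single replicates reaches that level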
# Hits are given with their value; n = inactive; u = inconclusive; x = not tested or not shown; ! = not active in a repeat.
SMILES,Wnt act,PfHsp90 yeast 2,MITF TRPM1 HTS,Glyco luc inh,NSD2 HMT inh,TRPM1 prom inh
N#Cc1ccc(OCC(=O)OCC(=O)N2CCc3ccccc32)cc1,n,x,x,n,n,x
CCOc1cccc(NCc2cc3c(C(C)(C)C)nn(-c4ccccc4)c3[nH]c2=O)c1,n,n,n,n,n,n
COc1ccc(C(=O)O)cc1S(=O)(=O)N1CCN(Cc2ccc3c(c2)OCO3)CC1,n,n,n,n,n,n
C[C@@H]1ON(C)[C@H]2C[C@H]3c4cc(N5CCCCC5)ccc4CCN3C[C@@H]12,n,x,x,x,x,x
COc1ccc(/C=N/Nc2ccc(C(=O)O)cc2)c(OC)c1OC,n,n,124,n,n,n
NS(=O)(=O)c1ccc(CCNC(=O)COC(=O)Cc2ccc(Cl)cc2)cc1,n,x,x,n,n,x
COc1ncnc2c1ncn2CCCNCC(C)c1ccccc1 (stereo unspecified),n,x,x,n,x,x
O=C(/C=C/NNC(=O)c1ccccc1)c1ccc([N+](=O)[O-])cc1,n,n,n,n,n,64
CCn1c(NC(=S)Nc2ccccc2)nc2ccccc21,33.0,n,x,n,n,n
CCc1ccc(NC(=O)C(=S)NC2CCCCC2)cc1,n,x,119,n,n,n
COc1ccc(N2CCN(S(=O)(=O)CCNC(=O)c3cc(=O)c4ccccc4o3)CC2)cc1,n,n,n,n,n,n
COc1cc(Nc2nc3c(N)cc(C(F)(F)F)cc3nc2-c2ccccc2)cc(OC)c1OC,n,n,n,26,n,n
COc1ccc(C2CC(=O)C(c3ccccc3C)=CN2Cc2ccccc2)cc1 (stereo unspecified),n,x,x,x,x,x
C=CCNCCCCOc1ccc(Br)cc1C,n,n,n,n,66,n
CC(C)n1cnc2cc(NC(=O)c3ccco3)ccc21,n,n,n,n,n,n
COCCCNC(=S)NNC(=O)c1csc(C)n1,41,n,n,n,n,n
CCCc1cc(C(=O)NCc2cccnc2)no1,n,n,n,n,x,n
CCCc1nnc(NC(=O)CCCN2C(=O)c3ccccc3C2=O)s1,x,n,n,n,x,n
Cc1ccc2c(c1)[C@H]1[C@H](CO2)[C@H](c2ccccc2)[C@]2(C)C(=O)Nc3ccc(F)cc3C(=O)N12,n,n,n,n,x,n
CCCn1c(C)c(CC(=O)Nc2ccc(N(C)c3ccccn3)cc2)c2ccccc21,n,x,x,x,x,x
O=C(N/N=C/c1ccc2nccnc2c1)c1ccccc1O,38,x,x,x,x,x
Cc1csc(=NC(=O)c2ccccc2)n1C,34,x,x,n,x,n
O=C(Cc1cccs1)Nc1ccc(-c2nc3ccccc3[nH]2)cc1,x,n,n,33,n,n
C=CCN1C/C(=C/c2ccccc2)N2C(=O)CC(c3ccccc3)N=C12 (stereo unspecified),x,x,x,x,n,x
Cc1ccc(CONC(=O)c2ccc(C)cc2)cc1,38,n,95,n,n,n
SMILES,Wnt act,PfHsp90 yeast 2,MITF TRPM1 HTS,Glyco luc inh,NSD2 HMT inh,TRPM1 prom inh
Cc1occc1-c1nnc(SCC(=O)N[C@@H]2CCc3ccccc32)n1-c1ccccc1,x,x,x,x,n,x
CCCOc1ccc(-c2nc(N3CCN(C)CC3)c3ccccc3n2)cc1,46,n,125,n,n,n
O=C1NNC(c2ccccc2)=N/C1=C\c1ccccc1Cl,n,n,x,n,93,n
O=C(c1ncn(Cc2ccccc2)c1C(=O)N1CCN(c2ccccc2)CC1)N1CCN(c2ccccc2)CC1,n,n,n,49.6,x,n
COc1cc(/C=C/c2noc(-c3ccccc3O)n2)cc(OC)c1OC,n,n,u,n,n,n
CCc1ccc(OCC(=O)NNC(=S)NC(=O)C2CCCCC2)c(Br)c1,n,n,n,x,n,n
COc1ccc2c(c1)OC[C@H]1[C@H]2N2C(=O)c3ccc(C)cc3NC(=O)[C@@]2(C)[C@H]1c1ccccc1,n,n,n,47.9,x,n
CN(C(=S)NCCN1CCOCC1)C(c1ccccc1)c1ccccc1,42,n,n,n,n,n
CCc1ccc(CNc2ccc3c(c2)ncn3CC)cc1,n,n,91,n,n,n
CC(=O)c1cccc(Nc2c3c(nc4ccccc24)CCC3)c1,n,n,n,51.5,n,n
CSc1nc2ccc(NC(=O)C3CCCO3)cc2s1 (stereo unspecified),49,n,u,n,x,n
CC1=CC(C)(C)N(C(=O)CNC2CCCCC2)c2cc(C)ccc21,n,n,n,n,n,n
O=C(O)CCS(=O)(=O)c1nc(-c2cccs2)cc(C(F)(F)F)n1,n,n,n,n,n,n
CCSc1nnc(NC(=O)Nc2cccc(C)c2)s1,u,n,n,n,n,n
O=C(Nc1ccc(Br)cc1)NC1CCCCCCC1,47,n,u,n,n,n
O=C(CSc1nnc(-c2ccccc2)n1-c1ccc(Cl)cc1)Nc1ccc2cn[nH]c2c1,x,x,x,x,n,x
Cc1cc(OCC(=O)NC(C)(C)C)ccc1Cl,n,n,n,n,n,n
CC(C)CCOc1cccc(OCC(=O)Nc2ccncc2)c1,n,102.9,n,n,n,n
COc1ccc(S(=O)(=O)Nc2cc(Sc3ncn[nH]3)c(O)c3ccccc23)cc1,x,x,x,x,165.1,x
N#Cc1cccc(CNCC(=O)N2CCC3(CC2)OCCO3)c1,x,x,x,x,n,x
COc1ccc(C(=O)Cc2ccc3c(c2)OCO3)c(O)c1,37,n,n,n,n,n
O=C1SC(SC(=Nc2ccccc2)Nc2ccccc2)C(=O)N1c1ccccc1 (stereo unspecified),48,n,n,n,x,n
CC(=O)NC1C(c2nc3ccccc3s2)=C(c2ccccc2)C(=O)N1c1ccc(C)cc1 (stereo unspecified),32.5,n,x,n,n,n
Cc1ccc(S(=O)(=O)N2CCC(C(=O)NCc3cccs3)CC2)cc1,x,x,x,x,n,x
CCOC(=O)c1c(C(F)(F)F)cc(-c2ccc(F)cc2)nc1C,n,n,n,n,n,n
COc1cc(/C=N/NC(=O)c2cc(-c3c(C)nn(-c4ccccc4)c3C)n[nH]2)ccc1O,n,n,n,54.4,n,n
CC(C)(C)c1nnc(N/N=C/c2cc(Br)ccc2O)n(N)c1=O,33,105,n,n,n,68
Cc1ccc(CONC(=O)c2ccc(Cl)cc2)cc1,34.3,n,n,n,n,n
O=C(/C=C/c1cccc([N+](=O)[O-])c1)c1cccs1,n,93,n,n,n,80
Cc1occc1C(=O)N/N=C/C(Br)=C\c1ccccc1,58.4,n,x,n,n,n

# Compound activity (PubChem BioAssay)
